TcdB inh: blocks C. difficile toxin B glycohydrolase activity. P18177. inhibition, % at 9.99 µM. TcdB glycohydrolase enzymatic assay, plate reader. 0.24% of 350,000 active; in the data active = inhibition above about 10%
FadD28 FP inh: blocks FadD28 binding to the bisubstrate probe; fluorescence polarization; AID 588549; inhibition, % at 12.5 µM; 0.22% of 360,000 active; in the data active = inhibition above about 8.5%, passing the limit was not always enough
PfHsp40 rescue: rescue of PfHsp40-mediated yeast toxicity. S. cerevisiae expressing PfHsp40, growth rescue, ATP luminescence. growth rescue, % at 12.5 µM. 0.68% of 340,000 active. AID 504582; in the data active = growth rescue above about 28%, passing the limit was not always enough;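 also: yeast W303a lacking pdr1 and pdr3 grown in galactose medium; growth measured after three days at 30 °C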
PrP 5UTR inh: inhibition of PrP 5' UTR reporter expression | AID 488862 | cell-based PrP 5' UTR mRNA reporter, plate reader | 0.35% of 340,000 active | inhibition, % (concentration not given with the values); in the data active = inhibition above about 52%; also: 0 = median of the neutral control wells
Mtb BioA inh: BioA (M. tuberculosis) enzyme inhibition; purified M. tuberculosis BioA enzyme, plate reader; inhibition, % at 9.99 µM; 0.096% of 360,000 active; in the data active = inhibition above about 40%
Starred values were filed as active, the others as inactive; ? = inconclusive; / = no result shown. In the library only some 1.1% were active in any assay of this set; here they are far more common.

SMILES | TcdB inh | FadD28 FP inh | PfHsp40 rescue | PrP 5UTR inh | Mtb BioA inh
CC(C)NC(=O)Nc1cccc2c1O[C@H](CN(C)C(=O)Nc1ccc3c(c1)OCO3)[C@H](C)CN([C@H](C)CO)C2=O | -1.4 | / | / | / | -0.3
CCNC(=O)C[C@H]1CC[C@@H]2[C@@H](COc3ccc(NC(=O)c4ccc5c(c4)OCO5)cc3C(=O)N2C)O1 | 14.0* | / | / | / | 2.3
COc1ccc2c(c1)OC[C@H]1[C@H]2N2C(=O)c3ccc(F)cc3NC(=O)[C@@]2(C)[C@H]1c1ccccc1 | 0.4 | -9.4 | 3.1 | -6.2 | -2.6
CN(C)CCCNC(=O)C[C@H]1CC[C@@H]2[C@@H](COc3ccc(NC(=O)c4ccc5c(c4)OCO5)cc3C(=O)N2C)O1 | 10.7* | / | / | / | 2.8
COc1ccc(CN2[C@H](CO)[C@H]3c4ccccc4N(C(=O)Nc4ccc(F)cc4)C[C@H]32)cc1 | -0.4 | / | / | / | 0.2
CCCCCCCCCCCCCCCC(O)C(N)CO (centres undefined) | 2.1 | 48.7* | 1.5 | -15.0 | -2.0
O=C1/C(=C\c2ccc(-c3ccccc3Cl)o2)SC(=S)N1CC1CCCO1 (centres undefined) | / | 0.0 | -0.9 | -24.1 | -1.5
O=C(/C=C/c1cccc([N+](=O)[O-])c1)NC1CC2CCC1C2 (centres undefined) | / | 0.2 | 50.7* | -19.0 | /
O=C1N(c2ccc(Cl)cc2)C(c2cccnc2)N2CCCN12 (centres undefined) | 2.1 | -5.5 | 287.1* | -11.4 | /
CC(=O)N1[C@H](CO)[C@@H](c2ccccc2)[C@H]1CN(C(=O)c1ccccc1)C(C)C | / | / | / | / | -3.7
O=C(CCC(=O)N1CCSc2ccccc21)Nc1cccc(F)c1 | 10.2* | 0.2 | -0.3 | -5.6 | 0.0
CCC(=O)N1[C@H](CO)[C@@H](c2ccc(C3=CCCC3)cc2)[C@@H]1CN(C)C(C)=O | / | / | / | / | 0.2
C[C@H](O)C#Cc1cnc2c(c1)C(=O)N([C@H](C)CO)C[C@H](C)[C@H](CN(C)C(=O)Nc1ccc(C(F)(F)F)cc1)O2 | / | / | / | / | -1.2
Cc1[nH]nc(SCC(=O)N2CCCCC2)c1[N+](=O)[O-] | / | -2.0 | 1.3 | -29.7 | /
Cc1ccc(S(=O)(=O)c2ccc([N+](=O)[O-])o2)cc1 | -0.2 | -4.2 | 264.9* | -20.4 | /
COC(=O)C[C@H]1CC[C@@H]2[C@@H](COc3ccc(NC(=O)c4cccc(OC)c4)cc3C(=O)N2C)O1 | 10.8* | / | / | / | 11.9
C[C@@H]1CN([C@H](C)CO)C(=O)c2cccc(NC(=O)Nc3ccc4c(c3)OCO4)c2O[C@H]1CN(C)Cc1ccccc1 | -0.8 | / | / | / | -1.1
Cc1nc(N)sc1C(=O)N/N=C/c1c[nH]c2ccccc12 | / | 9.9* | -1.2 | -17.4 | -0.8
Cc1ccc(C2=CC(c3ccc(C)cc3)n3ncnc3N2)cc1 (centres undefined) | / | -1.4 | 69.0* | 2.9 | -0.6
COc1ccccc1NC(=O)N1C[C@@H](C)[C@H](OC)CN(C)C(=O)c2ccc(NC(=O)c3cnccn3)cc2OC[C@H]1C | -0.5 | / | / | / | -0.6
COc1ccc(-c2cc3ncc(C(C)=O)c(C)n3n2)cc1 | 1.2 | -4.3 | 53.1* | -85.3 | /
OCCOCCn1c(C2CCCN2c2nc(-c3ccc(F)cc3)cs2)nc2cc(C(F)(F)F)ccc21 (centres undefined) | 1.6 | -2.9 | ? | -6.1 | 2.3
C[C@H](CO)N1C[C@H](C)[C@@H](CN(C)C)Oc2cc(-c3cncnc3)ccc2S1(=O)=O | 0.4 | / | / | / | 0.1
CCCNC(=O)C[C@H]1CC[C@@H]2[C@@H](COc3ccc(NC(=O)c4ccc(Cl)cc4)cc3C(=O)N2C)O1 | 12.8* | / | / | / | 0.6
Cc1nc(Nc2ccc(Cl)cc2Cl)sc1C(=O)Nc1ccccc1 | 0.3 | -6.2 | 22.5 | -16.1 | /
SMILES | TcdB inh | FadD28 FP inh | PfHsp40 rescue | PrP 5UTR inh | Mtb BioA inh
O=C1NC(=O)N(Cc2ccccc2)C(=O)/C1=C\c1ccco1 | -1.1 | 28.2* | -1.4 | 2.6 | /
O=C(NCCO)c1ccc(Cl)c(Cl)c1 | / | 0.9 | 2.5 | -8.4 | 1.5
CN(CCc1ccccn1)C(=O)CCC1CCCN(C(=O)c2cscn2)C1 (centres undefined) | -0.3 | 0.7 | -0.3 | -13.6 | /
CNC[C@H](O)c1ccc(O)c(O)c1 | -3.8 | 0.4 | 0.0 | 16.2 | 0.4
CCC(=O)NC(c1ccco1)c1cc(Cl)c2cccnc2c1O (centres undefined) | -0.6 | -1.5 | 277.5* | -25.0 | /
C[C@H](CO)N1C[C@H](C)[C@H](CN(C)C(=O)Nc2ccc(C(F)(F)F)cc2)Oc2c(NC(=O)Nc3ccccc3)cccc2C1=O | 1.7 | / | / | / | 15.4
Cc1cc(-c2c(C)[nH]n(-c3ccc(Cl)cc3)c2=O)n(-c2ccccc2)n1 | / | -0.3 | 0.5 | -28.5 | 0.4
C[C@@H](N)C(=O)NC[C@H]1O[C@@H](n2cnc3c(N)ncnc32)[C@H](O)[C@@H]1O | 1.2 | -2.0 | -1.1 | -21.6 | 1.1
C[C@@H]1CN([C@H](C)CO)C(=O)c2c(c3ccccc3n2C)-c2ccccc2CO[C@H]1CN(C)S(=O)(=O)c1ccc(C#N)cc1 | -0.7 | / | / | / | -0.8
COc1ccc(S(=O)(=O)/N=C2/C=CC(=O)C(C)=C2C)cc1 | / | -0.3 | -1.1 | -7.0 | -1.2
COc1ccccc1-c1ccc2c(c1)O[C@H](CN(C)C)[C@@H](C)CN([C@@H](C)CO)S2(=O)=O | 0.3 | / | / | / | 2.3
O=C(Nc1ccc(Nc2ccccc2)cc1)c1ccccc1 | 1.3 | / | / | / | /
CSc1nnc(NC(=O)c2ccc3c(c2)OCO3)s1 | 1.6 | -2.2 | 1.6 | 62.6* | -0.9
Cc1ccc(-c2cc(-c3ccccc3Cl)[nH]n2)c(O)c1 | / | -8.9 | 136.5* | -184.8 | -1.5
Fc1cccc(/C=N/Nc2nc3ccccc3[nH]2)c1 | 2.8 | / | / | / | /
O=C(Cc1ccccc1)NNC(=S)NC(=O)c1cccnc1 | 18.8* | -2.4 | -0.6 | -54.2 | -0.1
CCOC(=O)C1(C(C)(C)CC)CC(CSc2nc3ccccc3[nH]2)OC1=O (centres undefined) | / | -5.2 | 69.2* | -22.3 | 1.1
Cc1nn(CCC#N)c2nc(-c3ccccc3)cc(C(F)(F)F)c12 | / | 0.0 | 0.8 | -27.5 | -2.1
O=C(CCN1C(=O)c2ccccc2C1=O)NC(=S)Nc1cccc(Cl)c1 | / | -4.3 | 66.3* | -9.6 | -0.6
O=C(CCNS(=O)(=O)c1ccc(Br)s1)NC1CCCC1 | 1.5 | -0.1 | 0.7 | 3.5 | -1.1
Cc1cnc([N+](=O)[O-])n1CCOC(=O)NC(=O)c1ccc(F)cc1 | 32.3* | -3.1 | 0.5 | -13.3 | /
O=C(O)c1ccccc1-c1ccc(/C=c2\sc3nc4cc(Br)cnc4n3c2=O)o1 | / | 23.7* | -0.5 | -13.6 | -0.2
COc1ccc(CCN2C(=O)c3ccccc3C2(O)c2ncc[nH]2)cc1OC (centres undefined) | 0.6 | -2.9 | -0.6 | -8.1 | -0.7
Cc1ccccc1Oc1ccc(-c2nc(N)nc(N)n2)cc1 | / | -6.0 | 118.8* | -27.7 | -0.2
O=C(C[C@@H]1C[C@H]2c3cc(NC(=O)NC4CCCCC4)ccc3O[C@H]2[C@@H](CO)O1)NCc1cccnc1 | 0.0 | / | / | / | -1.4

Screens from PubChem.
